Data taken from PubChem BioAssay AID1159580 (chemical genetic matrix, 2015).
Where “and” joins values, the source holds several entries; their conditions need not be identical. Identical values can stand only once. The whole screen tested about 5,500 compounds, of which about 2,000 (36%) were called active. Not shown: some 18% with an inconclusive outcome. Rule as the data show it: active = normalized growth mostly below about 0.91 (no sharp cut-off); inconclusive = no clear call, values can overlap the other calls; inactive = mostly above about 0.92. The list shows a part of the results.

Assay: chemical genetic growth profiling, strain panel (AID 1159580);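 also: tested at 20 µM; growth read once vehicle control cultures reached saturation at 30 °C; 1 = growth at the plate median or of vehicle wells; lower values mean less growth of the strain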
Conditions: growth OD

Measured: normalized growth

CCCCNC(=O)NS(=O)(=O)c1ccc(C)cc1
inactive: S. cerevisiae deletion strains, locus YJR075W, strain HOC1, active compounds read low 0.963 and 0.994 | S. cerevisiae deletion strains, locus YKL009W, strain mrt4, active compounds read low 0.953 | S. cerevisiae deletion strains, locus YKL068W, active compounds read low 0.98 | S. cerevisiae deletion strains, locus YKL085W, strain MDH1 (second series), active compounds read low 0.973 | S. cerevisiae deletion strains, locus YKL085W, strain MDH1, active compounds read low 0.973 | S. cerevisiae deletion strains, locus YKL160W, strain elf1, active compounds read low 1 | S. cerevisiae deletion strains, locus YKL190W, strain CNB1, active compounds read low 0.991 | S. cerevisiae deletion strains, locus YKR001C, strain vps1, active compounds read low 0.985 | S. cerevisiae deletion strains, locus YKR026C, strain gcn3, active compounds read low 0.999 | S. cerevisiae deletion strains, locus YKR091W, strain srl3, active compounds read low 1.01 | S. cerevisiae deletion strains, locus YLL001W, strain dnm1, active compounds read low 1.02 | S. cerevisiae deletion strains, locus YLL026W, active compounds read low 1.01 | S. cerevisiae deletion strains, locus YLL041C, strain sdh2, active compounds read low 1.01 | S. cerevisiae deletion strains, locus YLR027C, strain aat2, active compounds read low 1 | S. cerevisiae deletion strains, locus YLR039C, strain RIC1, active compounds read low 0.961 | S. cerevisiae deletion strains, locus YLR058C, strain SHM2, active compounds read low 0.991 | S. cerevisiae deletion strains, locus YLR102C, strain apc9, active compounds read low 0.985 | S. cerevisiae deletion strains, locus YLR113W, strain HOG1, active compounds read low 0.915 | S. cerevisiae deletion strains, locus YLR221C, strain rsa3, active compounds read low 0.952 | S. cerevisiae deletion strains, locus YLR258W, strain gsy2, active compounds read low 1.01 | S. cerevisiae deletion strains, locus YLR262C, strain YPT6 (second series), active compounds read low 0.984 | S. cerevisiae deletion strains, locus YLR262C, strain YPT6, active compounds read low 0.933 | S. cerevisiae deletion strains, locus YLR268W, strain sec22, active compounds read low 0.951 | S. cerevisiae deletion strains, locus YLR320W, strain mms22, active compounds read low 0.999 | S. cerevisiae deletion strains, locus YLR330W, strain CHS5, active compounds read low 0.986 | S. cerevisiae deletion strains, locus YLR342W, strain FKS1 (second series), active compounds read low 1.01 | S. cerevisiae deletion strains, locus YLR342W, strain FKS1, active compounds read low 1.02 | S. cerevisiae deletion strains, locus YLR357W, strain rsc2, active compounds read low 1.02 | S. cerevisiae deletion strains, locus YLR370C, strain arc18, active compounds read low 1.02 | S. cerevisiae deletion strains, locus YLR371W, strain rom2, active compounds read low 0.974 | S. cerevisiae deletion strains, locus YLR384C, strain iki3, active compounds read low 1.02 | S. cerevisiae deletion strains, locus YLR418C, strain cdc73, active compounds read low 1.01 | S. cerevisiae deletion strains, locus YML016C, strain PPZ1, active compounds read low 0.996 | S. cerevisiae deletion strains, locus YML032C, strain rad52, active compounds read low 0.983 | S. cerevisiae deletion strains, locus YML120C, strain ndi1, active compounds read low 1.03 | S. cerevisiae deletion strains, locus YML124C, strain tub3, active compounds read low 0.979 | S. cerevisiae deletion strains, locus YMR058W, strain fet3, active compounds read low 1.02 | S. cerevisiae deletion strains, locus YMR078C, strain ctf18, active compounds read low 0.969 | S. cerevisiae deletion strains, locus YMR125W, strain sto1, active compounds read low 1.02 | S. cerevisiae deletion strains, locus YMR129W, active compounds read low 1.01 | S. cerevisiae deletion strains, locus YMR205C, strain PFK2, active compounds read low 1.01 | S. cerevisiae deletion strains, locus YMR223W, strain ubp8, active compounds read low 1.01 | S. cerevisiae deletion strains, locus YMR231W, strain pep5, active compounds read low 1 | S. cerevisiae deletion strains, locus YMR263W, strain SAP30, active compounds read low 0.999 | S. cerevisiae deletion strains, locus YMR307W, strain GAS1, active compounds read low 1.01 and 1 | S. cerevisiae deletion strains, locus YNL067W, strain RPL9B, active compounds read low 0.992 | S. cerevisiae deletion strains, locus YNL071W, strain lat1, active compounds read low 1.01 | S. cerevisiae deletion strains, locus YNL128W, strain TEP1, active compounds read low 0.965 and 0.986 | S. cerevisiae deletion strains, locus YNL175C, strain NOP13, active compounds read low 1.01 | S. cerevisiae deletion strains, locus YNL183C, strain NPR1, active compounds read low 0.912 | S. cerevisiae deletion strains, locus YNL197C, strain WHI3, active compounds read low 1.01 | S. cerevisiae deletion strains, locus YNL209W, strain ssb2, active compounds read low 1.02 | S. cerevisiae deletion strains, locus YNL224C, strain SQS1, active compounds read low 0.995 | S. cerevisiae deletion strains, locus YNL233W, strain BNI4, active compounds read low 1 | S. cerevisiae deletion strains, locus YNL248C, strain rpa49, active compounds read low 1 | S. cerevisiae deletion strains, locus YNL250W, strain rad50, active compounds read low 0.998 | S. cerevisiae deletion strains, locus YNL271C, strain bni1, active compounds read low 0.991 | S. cerevisiae deletion strains, locus YNL298W, strain CLA4, active compounds read low 0.981 | S. cerevisiae deletion strains, locus YNL307C, strain MCK1, active compounds read low 0.978 | S. cerevisiae deletion strains, locus YNL322C, strain KRE1 (second series), active compounds read low 0.99 | S. cerevisiae deletion strains, locus YNL322C, strain KRE1, active compounds read low 0.992 | S. cerevisiae deletion strains, locus YNR049C, strain mso1, active compounds read low 1.01 | S. cerevisiae deletion strains, locus YNR052C, strain pop2, active compounds read low 0.98 | S. cerevisiae deletion strains, locus YOL006C, strain TOP1, active compounds read low 1.07 | S. cerevisiae deletion strains, locus YOL012C, strain htz1 1.12 | S. cerevisiae deletion strains, locus YOL147C, strain pex11, active compounds read low 0.981 | S. cerevisiae deletion strains, locus YOR001W, strain rrp6, active compounds read low 1.02 | S. cerevisiae deletion strains, locus YOR061W, strain CKA2, active compounds read low 1 | S. cerevisiae deletion strains, locus YOR069W, strain VPS5, active compounds read low 0.985 | S. cerevisiae deletion strains, locus YOR070C, strain gyp1, active compounds read low 1.01 | S. cerevisiae deletion strains, locus YOR080W, strain dia2, active compounds read low 1.02 | S. cerevisiae deletion strains, locus YOR083W, strain WHI5 (second series), active compounds read low 1.01 | S. cerevisiae deletion strains, locus YOR083W, strain WHI5, active compounds read low 0.998 | S. cerevisiae deletion strains, locus YOR106W, strain vam3, active compounds read low 1.04 | S. cerevisiae deletion strains, locus YOR136W, strain idh2, active compounds read low 0.998 | S. cerevisiae deletion strains, locus YOR144C, strain elg1, active compounds read low 0.992 | S. cerevisiae deletion strains, locus YOR184W, strain ser1, active compounds read low 1 | S. cerevisiae deletion strains, locus YOR231W, strain MKK1, active compounds read low 0.983 | S. cerevisiae deletion strains, locus YOR265W, strain rbl2, active compounds read low 1.01 | S. cerevisiae deletion strains, locus YOR270C, strain vph1, active compounds read low 1.04 | S. cerevisiae deletion strains, locus YOR290C, strain snf2, active compounds read low 0.998 | S. cerevisiae deletion strains, locus YOR316C, strain cot1, active compounds read low 0.979 | S. cerevisiae deletion strains, locus YPL051W, strain arl3, active compounds read low 0.999 | S. cerevisiae deletion strains, locus YPL055C, strain LGE1, active compounds read low 1.01 | S. cerevisiae deletion strains, locus YPL078C, strain atp4, active compounds read low 1.04 | S. cerevisiae deletion strains, locus YPL106C, strain sse1, active compounds read low 1.06 | S. cerevisiae deletion strains, locus YPL240C, strain hsp82, active compounds read low 1 | S. cerevisiae deletion strains, locus YPL241C, strain CIN2, active compounds read low 0.994 and 1 | S. cerevisiae deletion strains, locus YPL256C, strain CLN2, active compounds read low 0.945 | S. cerevisiae deletion strains, locus YPR119W, strain clb2, active compounds read low 0.986 | S. cerevisiae deletion strains, locus YPR141C, strain kar3, active compounds read low 0.979 | S. cerevisiae deletion strains, locus YPR163C, strain tif3, active compounds read low 0.979 | S. cerevisiae deletion strains, locus YPR167C, strain met16, active compounds read low 0.987 | S. cerevisiae deletion strains, strain wtn01, active compounds read low 0.969 | S. cerevisiae strains, strain wild type, active compounds read low 1
